# Screening data as filed in PubChem BioAssay.
# A selection: hits, their analogues and other compounds. The true share with any hit is near 4.9%.
# PP5 inh – blocks human protein phosphatase 5 activity; purified PP5c, OMFP substrate fluorescence; inhibition, % at 6.7 µM; 320,000 tested, 0.18% active; AID 1987;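 active means inhibition above the campaign's mean inhibition across all tested compounds plus 3 SD, cut at about 9.5% in these data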;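 further: 0% = DMSO only and 100% = 100 µM cantharidin control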
# CSC inhib – cancer stem cell inhibition; AID 2717; 300,000 tested, 1.1% active; inhibition, % at 7.5 µM; cancer stem cell-like cells viability, luminescence; in the data active means inhibition above about 75%; inconclusive means no clear call, values can overlap the other calls; tested in HMLE shEcad cells
# Calb FLC – C. albicans growth modulation with fluconazole; C. albicans CaCi-2 (fluconazole-resistant clinical isolate) + fluconazole, Alamar Blue growth, 48 h; growth inhibition, % (no concentration beside the values); 300,000 tested, 0.57% active; AID 1979;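 active means growth inhibition above about 58% in most replicates, limit read from the data, passing the limit was not always enough; inconclusive means exactly half the replicates above a set limit; inactive means most replicates below a set limit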;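 further: all wells also contain fluconazole at 8 µg/ml as a sub-toxic cotreatment; 0% = median of DMSO wells and 100% = median of geldanamycin control wells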
# PP1 inh – blocks human PP1-alpha phosphatase, a PP5 counter-screen | P62136 | purified PP1alpha, OMFP fluorescence | inhibition, % at 6.7 µM | 320,000 tested, 0.9% active | AID 2235;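 active means inhibition above the mean inhibition of all tested compounds plus 3 SD, computed separately for each screening campaign, cut at about 15% in these data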
# Mdm2 MdmX PPI – human Mdm2/MdmX binding inhibition; O15151+Q00987; SaOS-2 split-luciferase Mdm2/MdmX complementation, luminescence; inhibition, % at 8 µM; 330,000 tested, 3% active;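 active means inhibition of at least 50% at 8 µM in the primary screen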
# Beta apoptosis – blocks beta cell apoptosis; INS-1E cytokine-induced death, ATP luminescence, 48 h; percent of positive-control rescue, neutral wells zero; protection from apoptosis, % (test concentration not listed); 300,000 tested, 0.8% active;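 active means Every replicate reaches about 75%, or at least half do and their mean reaches it too, limit read from the data; inconclusive means At least half of replicates reach the limit but their mean does not; inactive means Under half of replicates reach the limit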;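 further: 0% = cytokine-treated negative control wells and 100% = positive control rescue; higher means more ATP so stronger rescue from cytokine killing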
# * = called active by the depositor; ? = inconclusive; · = no result shown.
SMILES,PP5 inh,CSC inhib,Calb FLC,PP1 inh,Mdm2 MdmX PPI,Beta apoptosis
COc1ccc(Cc2nnc(NC(=O)C3CC(=O)N(c4ccc(OC)cc4)C3)s2)cc1 (configuration not stated),0,1,13,1,22,-9
C[C@@H]1CC=C[C@@H]2[C@H]1C(=O)N(Cc1ccccc1)[C@H]2c1cccc(C#Cc2ccccc2)c1,·,·,·,·,36,·
Cc1cccc(N2N=C(C(=O)Nc3ccc(Cl)c(S(=O)(=O)N4CCOCC4)c3)CCC2=O)c1,-1,·,·,-4,20,2
O=C(Oc1c(Cl)cc(Cl)c2cccnc12)c1cccc([N+](=O)[O-])c1,2,177*,104*,2,50,65
COc1cccc(N(C(=O)Cn2nnc(-c3ccc(F)cc3)n2)C(C(=O)NCC2CCCO2)c2ccc(Cl)cc2)c1 (configuration not stated),2,·,3,-2,32,-8
CCCCNc1c(-c2ccc(-c3cccc(Cl)c3)cc2)nc2ccccn12,4,97*,22,7,-43,110*
Cc1nn(C)cc1C(C(=O)NC1CCCCC1)N(Cc1ccccc1Cl)C(=O)c1cnccn1 (configuration not stated),-1,-12,78*,3,14,-4
CC(C)(C)c1ccc(OCc2ccc(C(=O)N/N=C/c3ccc(O)c(O)c3)cc2)cc1,2,89*,63*,3,16,95*
CCOc1cc(-c2sc(Nc3cc(C)ccc3OC)n[n+]2-c2ccccc2)ccc1OC,2,45,·,4,15,94*
O=C(CSc1n[nH]c(-c2ccccc2F)n1)NCC(=O)Nc1ccc(F)c(F)c1F,5,-2,-1,0,-7,0
CC(=O)c1cccc(OCC(=O)N(Cc2ccco2)c2c(N)n(Cc3ccccc3)c(=O)[nH]c2=O)c1,3,-6,·,-3,1,-3
COc1ccccc1/C=C/C=N/NC(=O)c1cccs1,2,-2,1,1,-41,9
COc1ccc(Cl)cc1NC(=S)N(CCCN1CCOCC1)Cc1cn(C)c2ccccc12,5,8,7,4,26,-1
O=C(O)c1cnc(-c2ccccc2)nc1Sc1ccc(Cl)cc1,3,17,99*,2,-1,1
CCCCCCCc1c(C)nc(N2CCOCC2)[nH]c1=O,2,1,-20,-5,9,-4
CCC(=O)NC(c1cccs1)c1cc([N+](=O)[O-])c2cccnc2c1O (configuration not stated),3,109*,86*,12,36,58
CSCc1ccc(C(=O)N2CCC(CCC(=O)N(C)Cc3ccccc3)CC2)o1,-1,-10,-8,0,7,-6
COCCOC(=O)C1=C(C)NC(SCC(=O)NC(C)(C)C)=C(C#N)C1c1ccco1 (configuration not stated),·,·,-9,·,9,·
CCn1c2ccccc2c2cc(NC(=O)c3cccc([N+](=O)[O-])c3)ccc21,6,88*,-3,-3,21,15
CCCCCCn1c(=O)[nH]c2nc3cc(N)ccc3nc2c1=O,-4,82*,-130,-5,·,-13
c1ccc(-c2c3ccccc3nc3[nH]c4ccccc4c23)cc1,2,79*,11,-4,29,3
CCCCn1c(SCC(=O)Nc2cccc(OC)c2)nc2ccc(N3CCOCC3)cc2c1=O,6,39,96*,12,2,-4
CCOC(=O)N1CCN(S(=O)(=O)c2ccc(C(=O)NNc3nc4ccc(Cl)cc4s3)cc2)CC1,0,104*,-4,16*,34,82*
CN1CCN(CCCOc2ccc(-c3ccccc3)cc2)CC1,3,49,-3,3,-29,19
CC1CC(c2ccccc2)n2nc(NC(=O)CCc3ccccc3)nc2N1 (configuration not stated),2,-1,-4,18*,12,1
SMILES,PP5 inh,CSC inhib,Calb FLC,PP1 inh,Mdm2 MdmX PPI,Beta apoptosis
CCOC(=O)c1cc(C#N)c(N2CCN(c3ccc(OC)cc3)CC2)[nH]c1=O,0,-3,92*,2,5,1
CCCCCCSc1ccc(-c2nc3ccccn3c2NCCCC)cc1,3,86*,-2,11,-19,10
COc1ccccc1-c1noc(CCC(=O)NC2CCCCC2)n1,-4,-4,14,-3,17,·
O=S(=O)(NC1CCN(S(=O)(=O)c2ccc3c(c2)OCCO3)C1)c1c(F)cccc1F (configuration not stated),4,-5,·,-2,4,-7
Cc1cc2[nH]c(=O)c(=O)[nH]c2cc1S(=O)(=O)N1CCN(c2ccccc2F)CC1,1,-4,81*,4,26,-3
CCCNC(=O)C1(O)c2cc(Br)ccc2NC(=O)N1c1ccc(Cl)cc1 (configuration not stated),-3,13,0,1,9,-2
COc1ccc(NC(=O)c2ccc(COc3ccccc3Br)o2)c(OC)c1,1,92*,-4,-4,24,0
Cc1nc(N/N=C/c2ccccn2)sc1C,2,70,·,3,·,110*
C[C@@H]1CC=C[C@H]2[C@H]1C(=O)N(Cc1ccccc1)[C@H]2c1ccc(-c2cc3ccccc3s2)cc1F,1,42,2,10,-58,5
Cc1cc2c(cc(C(=O)OCC(=O)NCc3ccco3)n2C)s1,2,38,102*,4,13,-17
Cc1cc(NC(=O)c2cc(-c3ccncc3)nc3ccccc23)ccc1Br,·,86*,·,·,44,11
Cc1ccc([N+](=O)[O-])cc1-c1[nH]c(-c2ccc(O)c(O)c2)nc1-c1ccccc1,6,33,112*,6,33,·
CCOC(=O)Nc1csnn1,·,·,0,·,-5,·
CCCCN1Cc2cc(C(=O)c3cc(OC)ccc3O)cnc2NC1=O,1,4,-5,0,31,-8
CCCN(CCC)CCN1C(=O)C2C(C(=O)Nc3cccc(SC)c3)C3C=CC2(O3)C1C(=O)NC1CCCCC1 (configuration not stated),1,-7,-3,4,-12,2
COc1ccc(C2/C=C\CN(C(=O)Nc3ccc(C(F)(F)F)cc3)CC(=O)N2Cc2ccc(F)cc2)cc1 (configuration not stated),8,-5,-7,6,27,81*
Cc1ccc(O)c(CNc2cccc3cccnc23)c1,2,20,1,-3,11,102*
Cc1oc(/N=C/c2ccccc2)c(C#N)c1C,·,99*,1,·,11,165*
